In the supplement of paper PMC10849652:
The full data set covers some 8,800 targets. This sample favours those with a hit. About 0.5% of all pairs of compound and target were hits.

compound: CC1=C(C=C(C=C1)NC(=O)C2=CC(=CC=C2)C(C)(C)C#N)NC3=CC4=C(C=C3)N=CN(C4=O)C; assay: log2 fold change, soluble protein after heating vs DMSO (PISA); higher = thermal stabilisation; K562 lysate, 10 uM; active = over 0.2 and 3.5 SD of the protein, either way, in both replicates (recomputed)
How it was run: (§1)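 Dounce homogenisation of K562 pellets in PBS pH 7.4 with 1 mM MgCl2 produced a crude extract, used at 1 mg/mL protein. Exposure to 10 μM compound lasted 30 min, and aliquots were then heated for 3 min across 48°C-58°C, pooled and brought to 0.5% NP-40 at 4°C. The supernatant after 21,000xg for 90 min was quantified by TMTpro 16plex LC-MS/MS with channel sums equalised. Duplicate values are given as log-two fold change in thermal stability relative to solvent controls.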

Sequence of UniProt Q9BRT2 (Q9BRT2 whole entry, looked up): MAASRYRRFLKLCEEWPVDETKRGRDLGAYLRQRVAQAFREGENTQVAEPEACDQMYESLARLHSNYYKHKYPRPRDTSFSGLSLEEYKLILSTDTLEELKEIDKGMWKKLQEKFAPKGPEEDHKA
Sequence of UniProt Q9UKY1 (Q9UKY1 whole entry, looked up): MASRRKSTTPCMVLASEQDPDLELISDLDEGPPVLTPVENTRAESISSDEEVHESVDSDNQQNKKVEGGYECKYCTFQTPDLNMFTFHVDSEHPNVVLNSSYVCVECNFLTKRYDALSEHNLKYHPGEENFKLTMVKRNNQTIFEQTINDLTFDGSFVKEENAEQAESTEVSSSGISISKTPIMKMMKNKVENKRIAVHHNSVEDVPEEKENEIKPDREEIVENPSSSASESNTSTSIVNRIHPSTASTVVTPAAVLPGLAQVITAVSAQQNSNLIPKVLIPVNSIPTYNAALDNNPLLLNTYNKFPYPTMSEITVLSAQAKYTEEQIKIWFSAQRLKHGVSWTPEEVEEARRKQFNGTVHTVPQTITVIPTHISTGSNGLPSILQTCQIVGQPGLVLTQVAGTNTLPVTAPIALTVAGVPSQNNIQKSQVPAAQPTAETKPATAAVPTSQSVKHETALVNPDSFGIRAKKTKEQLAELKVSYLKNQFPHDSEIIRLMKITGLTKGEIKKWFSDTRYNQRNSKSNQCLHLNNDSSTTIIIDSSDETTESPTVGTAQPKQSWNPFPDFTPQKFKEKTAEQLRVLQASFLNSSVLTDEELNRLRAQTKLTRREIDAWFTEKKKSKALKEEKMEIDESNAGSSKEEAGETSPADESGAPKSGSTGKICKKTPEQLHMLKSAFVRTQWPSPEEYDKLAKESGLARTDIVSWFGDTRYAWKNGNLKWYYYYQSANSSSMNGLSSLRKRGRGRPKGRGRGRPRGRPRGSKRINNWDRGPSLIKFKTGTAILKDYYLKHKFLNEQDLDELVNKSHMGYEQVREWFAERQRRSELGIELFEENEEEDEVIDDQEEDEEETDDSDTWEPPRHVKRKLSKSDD
Sequence of UniProt Q86T24 (Q86T24 whole entry, looked up): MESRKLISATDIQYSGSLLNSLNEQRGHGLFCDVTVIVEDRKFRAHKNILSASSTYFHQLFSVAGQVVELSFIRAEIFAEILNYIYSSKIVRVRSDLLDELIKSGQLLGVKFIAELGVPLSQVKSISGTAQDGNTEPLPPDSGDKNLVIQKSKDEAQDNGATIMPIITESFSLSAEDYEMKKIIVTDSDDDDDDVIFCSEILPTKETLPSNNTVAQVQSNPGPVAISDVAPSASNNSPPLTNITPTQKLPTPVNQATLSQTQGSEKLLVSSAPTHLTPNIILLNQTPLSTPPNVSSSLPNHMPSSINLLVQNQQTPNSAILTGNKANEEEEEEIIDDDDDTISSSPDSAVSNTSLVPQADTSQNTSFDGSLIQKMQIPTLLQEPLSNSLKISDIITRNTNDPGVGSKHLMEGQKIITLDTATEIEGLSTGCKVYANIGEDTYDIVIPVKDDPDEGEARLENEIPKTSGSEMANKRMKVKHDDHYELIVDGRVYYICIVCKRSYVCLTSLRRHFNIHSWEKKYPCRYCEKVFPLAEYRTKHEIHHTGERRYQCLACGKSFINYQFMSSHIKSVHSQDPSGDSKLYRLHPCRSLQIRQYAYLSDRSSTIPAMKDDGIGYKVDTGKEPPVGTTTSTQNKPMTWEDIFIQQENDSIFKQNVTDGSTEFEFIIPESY
Sequence of UniProt P50552 (P50552 whole entry, looked up): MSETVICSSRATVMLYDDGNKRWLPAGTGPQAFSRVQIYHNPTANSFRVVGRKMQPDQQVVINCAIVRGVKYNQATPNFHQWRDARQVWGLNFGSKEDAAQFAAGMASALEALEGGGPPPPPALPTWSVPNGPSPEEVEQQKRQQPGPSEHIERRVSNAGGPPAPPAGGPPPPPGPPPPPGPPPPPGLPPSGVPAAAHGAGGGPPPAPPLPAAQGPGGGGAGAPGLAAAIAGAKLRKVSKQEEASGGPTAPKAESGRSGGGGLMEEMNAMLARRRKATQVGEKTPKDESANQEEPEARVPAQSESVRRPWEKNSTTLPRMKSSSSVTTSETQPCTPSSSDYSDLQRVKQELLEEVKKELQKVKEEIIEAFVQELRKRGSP
Sequence of UniProt Q96TA2 (Q96TA2 whole entry, looked up): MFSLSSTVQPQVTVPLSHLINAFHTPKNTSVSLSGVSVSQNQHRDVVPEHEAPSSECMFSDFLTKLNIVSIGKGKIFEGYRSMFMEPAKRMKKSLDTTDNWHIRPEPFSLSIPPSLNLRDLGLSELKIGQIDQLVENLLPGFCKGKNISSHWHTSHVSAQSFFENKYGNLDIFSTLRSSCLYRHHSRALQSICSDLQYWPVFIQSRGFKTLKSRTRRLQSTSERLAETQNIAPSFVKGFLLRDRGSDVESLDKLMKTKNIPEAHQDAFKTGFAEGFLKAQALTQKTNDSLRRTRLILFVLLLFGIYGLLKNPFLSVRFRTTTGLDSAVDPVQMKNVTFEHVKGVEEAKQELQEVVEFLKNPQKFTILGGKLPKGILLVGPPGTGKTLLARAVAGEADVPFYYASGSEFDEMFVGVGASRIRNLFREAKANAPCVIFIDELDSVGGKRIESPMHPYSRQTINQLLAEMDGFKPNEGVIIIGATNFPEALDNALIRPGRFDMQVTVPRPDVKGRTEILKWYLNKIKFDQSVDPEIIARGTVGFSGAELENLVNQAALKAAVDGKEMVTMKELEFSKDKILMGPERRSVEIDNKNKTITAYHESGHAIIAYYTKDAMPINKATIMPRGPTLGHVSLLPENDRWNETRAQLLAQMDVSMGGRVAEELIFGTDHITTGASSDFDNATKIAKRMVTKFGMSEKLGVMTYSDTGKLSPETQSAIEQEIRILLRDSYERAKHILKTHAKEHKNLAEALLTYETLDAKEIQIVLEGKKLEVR
Sequence of UniProt Q9H270 (Q9H270 whole entry, looked up): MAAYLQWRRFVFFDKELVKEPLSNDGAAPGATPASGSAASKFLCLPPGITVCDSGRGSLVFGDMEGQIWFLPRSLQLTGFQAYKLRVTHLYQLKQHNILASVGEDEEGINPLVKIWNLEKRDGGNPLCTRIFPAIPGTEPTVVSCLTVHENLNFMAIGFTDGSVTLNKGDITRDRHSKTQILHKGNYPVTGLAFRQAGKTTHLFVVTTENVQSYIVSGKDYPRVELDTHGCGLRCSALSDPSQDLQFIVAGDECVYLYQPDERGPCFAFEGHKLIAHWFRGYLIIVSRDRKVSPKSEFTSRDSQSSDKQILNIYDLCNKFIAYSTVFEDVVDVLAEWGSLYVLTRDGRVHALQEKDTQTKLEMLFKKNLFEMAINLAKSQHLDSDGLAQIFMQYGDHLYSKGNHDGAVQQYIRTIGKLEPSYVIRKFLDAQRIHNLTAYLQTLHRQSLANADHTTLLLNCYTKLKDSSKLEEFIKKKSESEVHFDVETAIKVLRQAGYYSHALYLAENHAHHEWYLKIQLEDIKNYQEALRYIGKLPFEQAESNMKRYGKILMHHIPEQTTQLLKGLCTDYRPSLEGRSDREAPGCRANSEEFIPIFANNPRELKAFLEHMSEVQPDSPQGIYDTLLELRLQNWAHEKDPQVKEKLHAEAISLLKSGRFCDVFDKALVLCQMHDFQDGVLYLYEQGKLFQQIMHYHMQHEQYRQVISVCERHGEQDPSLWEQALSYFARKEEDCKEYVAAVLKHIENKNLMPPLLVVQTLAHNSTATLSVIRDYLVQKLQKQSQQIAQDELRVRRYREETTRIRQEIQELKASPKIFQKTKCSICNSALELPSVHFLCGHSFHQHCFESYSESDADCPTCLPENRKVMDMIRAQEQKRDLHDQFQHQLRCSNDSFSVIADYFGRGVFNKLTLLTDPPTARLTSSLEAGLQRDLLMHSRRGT
Sequence of UniProt Q9H9H4 (Q9H9H4 whole entry, looked up): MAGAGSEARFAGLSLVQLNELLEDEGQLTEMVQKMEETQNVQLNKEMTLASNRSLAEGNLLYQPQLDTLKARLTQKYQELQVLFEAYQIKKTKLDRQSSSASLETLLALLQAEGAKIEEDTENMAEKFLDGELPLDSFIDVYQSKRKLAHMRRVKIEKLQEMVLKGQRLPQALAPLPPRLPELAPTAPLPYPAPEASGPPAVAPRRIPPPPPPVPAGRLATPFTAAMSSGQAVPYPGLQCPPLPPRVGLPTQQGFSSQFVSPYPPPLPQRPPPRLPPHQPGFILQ
Sequence of UniProt Q9Y5J1 (Q9Y5J1 whole entry, looked up): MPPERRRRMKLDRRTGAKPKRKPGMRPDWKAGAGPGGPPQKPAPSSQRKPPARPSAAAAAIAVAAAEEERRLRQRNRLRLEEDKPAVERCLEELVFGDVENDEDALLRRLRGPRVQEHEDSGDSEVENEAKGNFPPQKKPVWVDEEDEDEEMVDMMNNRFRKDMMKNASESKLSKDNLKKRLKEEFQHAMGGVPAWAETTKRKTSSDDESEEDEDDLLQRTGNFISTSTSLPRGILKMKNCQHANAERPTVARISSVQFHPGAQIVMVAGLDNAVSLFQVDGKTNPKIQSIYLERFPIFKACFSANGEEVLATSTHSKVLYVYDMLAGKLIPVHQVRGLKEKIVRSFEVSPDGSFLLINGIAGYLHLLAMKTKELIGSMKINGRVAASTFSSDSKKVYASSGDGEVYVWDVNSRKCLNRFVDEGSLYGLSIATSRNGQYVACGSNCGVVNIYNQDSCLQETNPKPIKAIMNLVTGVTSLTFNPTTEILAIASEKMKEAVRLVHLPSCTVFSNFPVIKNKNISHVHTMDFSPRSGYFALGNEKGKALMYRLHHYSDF
Sequence of UniProt Q96NC0 (Q96NC0 whole entry, looked up): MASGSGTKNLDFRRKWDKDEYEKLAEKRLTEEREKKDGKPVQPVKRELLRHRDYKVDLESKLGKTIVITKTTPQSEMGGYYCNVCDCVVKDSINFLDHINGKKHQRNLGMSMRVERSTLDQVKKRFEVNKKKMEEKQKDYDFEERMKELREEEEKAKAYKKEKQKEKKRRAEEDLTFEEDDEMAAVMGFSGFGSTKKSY
Sequence of UniProt O00258 (O00258 whole entry, looked up): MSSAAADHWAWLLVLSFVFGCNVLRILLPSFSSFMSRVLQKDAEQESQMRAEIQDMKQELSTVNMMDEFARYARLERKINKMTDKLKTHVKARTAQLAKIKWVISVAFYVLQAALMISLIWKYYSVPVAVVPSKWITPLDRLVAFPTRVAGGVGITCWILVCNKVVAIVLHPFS

Target | log2 fold change
UQCC2 (UniProt Q9BRT2) | 0.007 (inactive)
ZZEF1 (UniProt O43149) | 0.023 (inactive)
YME1L1 (UniProt Q96TA2) | 0.005 (inactive)
WIPI2 (UniProt Q9Y4P8) | 0.006 (inactive)
VPS37B (UniProt Q9H9H4) | 0.019 (inactive)
WDR41 (UniProt Q9HAD4) | 0.164 (inactive)
WRN (UniProt Q14191) | -0.016 (inactive)
UNC45A (UniProt Q9H3U1) | 0.004 (inactive)
USP10 isoform 2 (UniProt Q14694) | 0.003 (inactive)
ZNF346 (UniProt Q9UL40) | -0.019 (inactive)
USP8 (UniProt P40818) | -0.001 (inactive)
UTP3 (UniProt Q9NQZ2) | -0.016 (inactive)
USP48 (UniProt Q86UV5) | -0.039 (inactive)
YEATS4 (UniProt O95619) | 0.041 (inactive)
VASP (UniProt P50552) | 0.014 (inactive)
VPS16 (UniProt Q9H269) | 0.019 (inactive)
WRNIP1 (UniProt Q96S55) | -0.023 (inactive)
ZMYM1 (UniProt Q5SVZ6) | 0.001 (inactive)
WRB (UniProt O00258) | 0.063 (inactive)
ZMYM2 (UniProt Q9UBW7) | 0.004 (inactive)
ZMAT2 (UniProt Q96NC0) | 0.032 (inactive)
XPO5 (UniProt Q9HAV4) | -0.004 (inactive)
YTHDC2 (UniProt Q9H6S0) | -0.003 (inactive)
YRDC (UniProt Q86U90) | 0.021 (inactive)
ZBTB33 (UniProt Q86T24) | 0.129 (inactive)
VPS11 (UniProt Q9H270) | 0.026 (inactive)
VAC14 (UniProt Q08AM6) | 0.003 (inactive)
VAV1 (UniProt P15498) | -0.078 (inactive)
UTP18 (UniProt Q9Y5J1) | -0.017 (inactive)
ZHX1 (UniProt Q9UKY1) | -0.053 (inactive)

compound: CC1=C(C=C(C=C1)NC(=O)C2=CC(=CC=C2)N(C)C)NC(=O)C3=CC=C(C=C3)O; assay: as above
How it was run: as §1

Target | log2 fold change
UQCC2 (UniProt Q9BRT2) | -0.016 (inactive)
ZZEF1 (UniProt O43149) | 0.009 (inactive)
YME1L1 (UniProt Q96TA2) | 0.054 (inactive)
WIPI2 (UniProt Q9Y4P8) | -0.013 (inactive)
VPS37B (UniProt Q9H9H4) | 0.012 (inactive)
WDR41 (UniProt Q9HAD4) | -0.049 (inactive)
WRN (UniProt Q14191) | 0.016 (inactive)
UNC45A (UniProt Q9H3U1) | 0.002 (inactive)
USP10 isoform 2 (UniProt Q14694) | 0.018 (inactive)
ZNF346 (UniProt Q9UL40) | -0.004 (inactive)
USP8 (UniProt P40818) | 0.018 (inactive)
UTP3 (UniProt Q9NQZ2) | -0.023 (inactive)
USP48 (UniProt Q86UV5) | 0.041 (inactive)
YEATS4 (UniProt O95619) | -0.035 (inactive)
VASP (UniProt P50552) | -0.014 (inactive)
VPS16 (UniProt Q9H269) | 0.031 (inactive)
WRNIP1 (UniProt Q96S55) | -0.003 (inactive)
ZMYM1 (UniProt Q5SVZ6) | -0.007 (inactive)
WRB (UniProt O00258) | -0.004 (inactive)
ZMYM2 (UniProt Q9UBW7) | 0.04 (inactive)
ZMAT2 (UniProt Q96NC0) | -0.028 (inactive)
XPO5 (UniProt Q9HAV4) | 0.043 (inactive)
YTHDC2 (UniProt Q9H6S0) | 0.019 (inactive)
YRDC (UniProt Q86U90) | 0.007 (inactive)
ZBTB33 (UniProt Q86T24) | 0.044 (inactive)
VPS11 (UniProt Q9H270) | -0.03 (inactive)
VAC14 (UniProt Q08AM6) | 0.039 (inactive)
VAV1 (UniProt P15498) | 0.046 (inactive)
UTP18 (UniProt Q9Y5J1) | 0.028 (inactive)
ZHX1 (UniProt Q9UKY1) | 0.024 (inactive)

compound: CC1=CC=C(C=C1)SC2=C3C=C(SC3=CN=C2)C(=O)N; assay: as above
How it was run: as §1

Target | log2 fold change
UQCC2 (UniProt Q9BRT2) | -0.012 (inactive)
ZZEF1 (UniProt O43149) | -0.005 (inactive)
YME1L1 (UniProt Q96TA2) | -0.087 (inactive)
WIPI2 (UniProt Q9Y4P8) | -0.003 (inactive)
VPS37B (UniProt Q9H9H4) | 0.028 (inactive)
WDR41 (UniProt Q9HAD4) | 0.015 (inactive)
WRN (UniProt Q14191) | -0.048 (inactive)
UNC45A (UniProt Q9H3U1) | -0.007 (inactive)
USP10 isoform 2 (UniProt Q14694) | 0.008 (inactive)
ZNF346 (UniProt Q9UL40) | 0.018 (inactive)
USP8 (UniProt P40818) | 0.009 (inactive)
UTP3 (UniProt Q9NQZ2) | -0.018 (inactive)
USP48 (UniProt Q86UV5) | -0.227 (inactive)
YEATS4 (UniProt O95619) | -0.039 (inactive)
VASP (UniProt P50552) | 0.01 (inactive)
VPS16 (UniProt Q9H269) | 0 (inactive)
WRNIP1 (UniProt Q96S55) | -0.023 (inactive)
ZMYM1 (UniProt Q5SVZ6) | -0.011 (inactive)
WRB (UniProt O00258) | -0.024 (inactive)
ZMYM2 (UniProt Q9UBW7) | -0.068 (inactive)
ZMAT2 (UniProt Q96NC0) | -0.022 (inactive)
XPO5 (UniProt Q9HAV4) | -0.01 (inactive)
YTHDC2 (UniProt Q9H6S0) | -0.018 (inactive)
YRDC (UniProt Q86U90) | 0.008 (inactive)
ZBTB33 (UniProt Q86T24) | 0.109 (inactive)
VPS11 (UniProt Q9H270) | -0.002 (inactive)
VAC14 (UniProt Q08AM6) | -0.034 (inactive)
VAV1 (UniProt P15498) | 0.082 (inactive)
UTP18 (UniProt Q9Y5J1) | 0.023 (inactive)
ZHX1 (UniProt Q9UKY1) | -0.013 (inactive)
